The values that follow come from PubChem BioAssay AID488969 (Vanderbilt High Throughput Screening Facility, 2010).

In all, about 110,000 compounds were measured (“z-score”: median about -0.1, highest 2% from about 2 on). The list comes from a sample in which the highest values are over-represented; it also holds similar structures and randomly drawn compounds. The source made the active and inactive calls.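 Rule for the calls: active = z-score in the third read window above 3 or below -3; inactive = the rest.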

Metabotropic glutamate receptor 8 (Rattus norvegicus), sequence (P70579 whole entry, looked up): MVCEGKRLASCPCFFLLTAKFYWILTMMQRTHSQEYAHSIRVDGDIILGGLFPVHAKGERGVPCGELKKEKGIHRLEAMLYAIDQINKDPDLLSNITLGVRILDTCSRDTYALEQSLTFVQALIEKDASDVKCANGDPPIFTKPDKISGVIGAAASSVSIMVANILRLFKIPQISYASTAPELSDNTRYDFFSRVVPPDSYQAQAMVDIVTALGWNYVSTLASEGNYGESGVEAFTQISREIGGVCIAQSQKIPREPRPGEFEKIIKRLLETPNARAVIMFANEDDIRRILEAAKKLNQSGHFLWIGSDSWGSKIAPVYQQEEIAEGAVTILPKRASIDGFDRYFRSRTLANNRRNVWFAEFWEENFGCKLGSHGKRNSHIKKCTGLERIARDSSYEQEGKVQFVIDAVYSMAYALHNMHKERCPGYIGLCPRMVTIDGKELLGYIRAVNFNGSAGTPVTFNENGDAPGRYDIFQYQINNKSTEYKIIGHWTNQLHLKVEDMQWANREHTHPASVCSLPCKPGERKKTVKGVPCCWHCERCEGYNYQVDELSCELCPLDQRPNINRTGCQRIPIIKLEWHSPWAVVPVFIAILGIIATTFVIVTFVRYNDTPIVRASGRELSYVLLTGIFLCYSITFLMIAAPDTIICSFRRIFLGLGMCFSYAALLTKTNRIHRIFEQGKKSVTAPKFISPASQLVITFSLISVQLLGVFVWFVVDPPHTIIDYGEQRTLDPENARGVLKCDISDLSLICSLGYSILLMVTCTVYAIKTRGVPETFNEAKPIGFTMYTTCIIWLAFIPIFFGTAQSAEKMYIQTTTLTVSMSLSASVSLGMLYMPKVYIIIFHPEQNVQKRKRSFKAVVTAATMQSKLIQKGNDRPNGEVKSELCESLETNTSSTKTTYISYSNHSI

This test has as its target Metabotropic glutamate receptor 8 (Rattus norvegicus) (UniProt P70579). In words: rat mGluR8 modulators via GIRK flux, primary screen, cell-based, thallium flux, HTS (AID 488969). To be noted: HEK293 rat mGluR8, GIRK (G protein-gated inwardly rectifying potassium channel) thallium flux, FluoZin2; at 10 µM; stronger effect = higher value; submaximal glutamate (EC20) added with thallium.
Regarding `CC(C)(C)C1CCc2c(sc(NC(=O)c3ccco3)c2C(N)=O)C1` (stereo not drawn), the z-score was 0.458. With `CC1CCN(c2cc(N)c(Cl)cc2[N+](=O)[O-])CC1`, the z-score was -0.475. As for `Cn1c(C(=O)NCCN2CCOCC2)cc2c(=O)n(C)c3ccccc3c21`, the z-score was -2.82. On to `C/C(CC(=O)NCC(C)C)=N\NC(=O)COc1cc(C)c(Br)cc1Br`, for which the z-score was 5.36 (active).

The compound `CCn1cc(C2=NC(C)CO2)c2ccccc21` (stereo not drawn) gave a z-score of -0.418. Consider `CCCOC(=O)c1ccc(OCC(O)CN2C(=O)NC(C)(C)C2=O)cc1` (stereo not drawn), for which the z-score was 0.307. Compound `S=C(Nc1ccc(Cl)cc1)N1CCOCC1` came in with a z-score of 0.122.

On to `Fc1ccccc1CSc1nc2ncc(Br)cc2[nH]1`, for which the z-score was determined as 1.26. Compound `CCNC(=S)N/N=C/c1ccco1` returned a z-score of 0.768. As for `COc1ccc(N=C2C(=Nc3ccc(OC)cc3)N(c3ccc(OC)cc3)C(=S)N2C)cc1`, the z-score was -0.0804.

Compound `Cc1cc(C(=O)OCC(=O)Nc2ccc(F)cc2)c(C)o1` registered a z-score of 2.45. As for `CCNC(=S)NNC(=O)c1ccc(OC(F)F)cc1`, the z-score was determined as -0.194. In turn, `COc1cc(SC#N)ccc1N=Cc1c(C)[nH]n(-c2ccc(C)cc2C)c1=O` came in with a z-score of -0.204.

The compound `Cc1ccc(S(=O)(=O)Cc2nc3ccccc3c(=O)[nH]2)cc1` displayed a z-score of -0.19. `CN1CCN(CCNC(=O)Nc2ccccc2C(F)(F)F)CC1` yielded a z-score of -0.464. The compound `CC1CCN(c2nc3c(c(=O)[nH]c(=O)n3C)n2CCSc2nc3ccccc3o2)CC1` displayed a z-score of 0.0449. The value for `CCCCOc1nc(N)nc(-c2ccccc2)n1` was -0.634; that for `COc1ccc(OCc2nc(N)nc(Nc3ccccc3)n2)cc1` was 5.72 (active); that for `CON(C)c1nc(OCCNC(=O)COc2ccc(Cl)cc2C)nc(N(C)C)n1` was 0.98. In turn, `O=C(Nc1ccc([N+](=O)[O-])cn1)c1cc(-c2cccc(Cl)c2)nc2ccccc12` displayed a z-score of -0.658. `CC(C)CN(/C=N/c1sc2c(c1C#N)CCCCC2)CC(C)C`: the z-score was 2.9. As to `COc1ccc(/C=C2/SC(=O)N(CC(O)Cn3c4ccccc4c4ccccc43)C2=O)cc1` (stereo not drawn), the z-score amounted to -0.167. Compound `CCC(C)(C)NC(=O)CN(Cc1cccs1)C(=O)CNS(=O)(=O)c1ccc(C)cc1` had a z-score of 0.191. In the case of `COc1ccc(C)cc1NC(=O)Nc1ccccc1`, the z-score is 11.5 (active). The value for `COc1ccc(N2CCN(S(=O)(=O)c3cccc(C(F)(F)F)c3)CC2)cc1` was -0.0298. Consider `CCCN1C(=O)/C(=C/c2ccco2)SC1=Nc1ccc(OC)cc1`, for which the z-score was -0.105. Turning to `Cc1ccc(CNC(=O)/C=C/c2c(Cl)cccc2Cl)cc1`, the z-score is -0.641. Consider `Cc1cc(C)nc(-n2nc(C)c(Oc3ccccc3O)c2C)n1`, for which the z-score was -0.176. Turning to `CC(C)NC(=S)N/N=C1\CCCCc2ccccc21`, the z-score is -0.471. `Cc1ccc(C)c(NC(=O)CNS(=O)(=O)c2ccccc2)c1`: the z-score is -0.144. In turn, `CCCN=CC1=C(O)CC(c2ccccc2)CC1=O` (stereo not drawn) yielded a z-score of -0.493. On to `CCN(CC)CCCn1c(C)cc2c(c1=O)C(c1cccc(Cl)c1)C(C#N)=C(N)O2` (stereo not drawn), for which the z-score is 2.38.

In turn, `CCC(C)(C)n1nnnc1C(C(C)C)N1CCSCC1` (stereo not drawn) displayed a z-score of 0.805. As to `O=C(Nc1nnc(-c2ccccc2Cl)o1)c1ccc(S(=O)(=O)N2CCCCCC2)cc1`, the z-score was 13.1 (active). Take `COc1ccc2nc(N3C(=O)/C(=C/c4ccccc4)NC3=S)sc2c1`: the z-score is 11.9 (active). The value for `CCOC(=O)C1CCCN(C(=O)c2cc3c(C)nc4ccccc4c3o2)C1` (stereo not drawn) was -0.243; that for `C=CCN(CC=C)S(=O)(=O)c1ccc(NC(=S)NC(=O)/C=C/c2ccc(C)cc2)cc1` was -0.0815; that for `C=C(C)CN=C1SC(C(=O)Nc2sc3c(c2C(=O)OC)CCC3)C(N)=C1C(N)=O` (stereo not drawn) was 0.236.

Take `O=C(NCc1ccco1)c1ccccc1F`: the z-score was 0.717.

For the compound `CC1CN(S(=O)(=O)c2cccc(C(=O)Nc3ccc4c(c3)CCC4)c2)CC(C)O1` (stereo not drawn), the z-score was -0.053. The value for `Cc1ccnc(NC(=O)CCC(=O)N(CC(=O)NC2CCCCC2)c2cccc(C)c2C)c1` was -0.622; that for `Cc1cc(C(=O)N2CCC(Cc3ccccc3)CC2)ccc1[N+](=O)[O-]` was -0.573.

`CCOc1ccc(S(=O)(=O)Nc2ccccc2C(=O)N/N=C/c2c(OC)ccc3ccccc23)cc1`: the z-score is -0.58. Consider `CCOCC(=O)Nc1cc([N+](=O)[O-])ccc1C`, for which the z-score was determined as -0.688.

In turn, `Cc1cccnc1NC(=S)NC(=O)/C=C/c1ccco1` gave a z-score of 0.37. Consider `CCN(CC)C(=O)c1sc(NC(=O)c2ccc(C)c([N+](=O)[O-])c2)c(C#N)c1C`, for which the z-score is 0.0677. For the compound `Cc1ccccc1C(=O)NC(=S)Nc1sc2c(c1C#N)CCC(C)C2` (stereo not drawn), the z-score is 1.82.

With `Cc1ccccc1-c1nnc(Cc2ccccc2)o1`, the z-score is -0.211.

`C/C(=N\NC(=O)c1csc(C)c1C)c1ccco1` displayed a z-score of 0.816. The value for `CCC(C)n1c(SCC(=O)NC(=O)Nc2ccc3c(c2)OCCO3)nc2ccccc2c1=O` (stereo not drawn) was 4.47 (active); that for `CCOC(=O)c1ccc(NC(=O)c2ccc(NC(=O)c3ccccc3)cc2)cc1` was -0.341. The compound `Cc1cc(C)cc(NC(=O)C(Nc2ccccc2)c2ccccc2)c1` (stereo not drawn) registered a z-score of 0.168.

As to `O=c1c2ccccc2[nH]c(=S)n1CC1CCCO1` (stereo not drawn), the z-score was 0.302.

For `O=c1c2c3c(sc2nc2n1CCCCC2)CCC3`, the z-score was -0.21. Consider `COc1ccc(C)cc1NC(=O)C(=O)NNC(=O)c1ccco1`, for which the z-score was 4.89 (active). In turn, `CCc1ccc(OCC(=O)NC(=S)Nc2ccc(F)cc2)c(Br)c1` displayed a z-score of 0.182. As to `CCc1ccc2c(c1)C(=O)c1ccccc1C2=O`, the z-score turned out to be -0.389.

`CCCCOc1ccc(/C=N/NC(=S)Nc2cc(C)ccc2C)cc1` came in with a z-score of 1.19. `CCOC(=O)c1c(C)oc2ccc(O)c(CN3CCCCC3)c12`: the z-score was 3.52 (active). As for `CCn1c(-c2ccccc2)c[nH]c1=S`, the z-score was 0.254. Take `Cc1nc2c(C)cccc2cc1C(=O)N/N=C/c1cccc([N+](=O)[O-])c1`: the z-score is -0.361. In the case of `O=C(Nc1cc(Cl)ccc1Oc1ccccc1)c1ccccc1F` it was 3.37 (active); in that of `COc1cccc2[nH]c3c(N4CCC(C(N)=O)CC4)ncnc3c12`, 0.0357; in that of `CCCCc1ccc(-c2csc(/C(C#N)=C/c3ccco3)n2)cc1`, -0.275. In turn, `Cc1ccc(OCCCN(C)C)c(Br)c1` came in with a z-score of 1.17.

The compound `CC(C)(C)c1ccc(CSc2nnc(-c3ccccn3)n2Cc2ccco2)cc1` registered a z-score of -0.295. `Cc1nnc(SCc2nc(N)nc(Nc3ccccc3)n2)s1` gave a z-score of -0.209.

As to `CC(C)(C)OC(=O)COc1cc(O)c2c(=O)cc(-c3ccccc3)oc2c1`, the z-score was 4.76 (active). On to `O=C1NCCCc2c1oc1ccc(O)cc21`, for which the z-score was -0.602. For the compound `COc1ccc(CCNC(=O)C2CC(=O)N(c3ccccc3)C2)cc1OC` (stereo not drawn), the z-score worked out at 0.172. For the compound `CN(CCC#N)C(=O)CSc1ncnc2sc(-c3ccccc3)cc12`, the z-score is 8.2 (active). In turn, `Cc1cc(OCCN2CCCCC2)nc2ccccc12` gave a z-score of 0.234. The compound `Cc1ccc(-c2noc(CCC(=O)NCCN3CCN(Cc4ccccc4)CC3)n2)cc1` came in with a z-score of -0.696. The value for `COc1cccc2sc(NC(=O)c3ccc(Br)s3)nc12` was 0.601. Compound `CCOc1ccccc1CNS(=O)(=O)c1ccc2c(c1)oc(=O)n2C` yielded a z-score of -0.853.

For `CCc1nnc(NC(=O)CSc2nnc(-c3ccncc3)n2C)s1`, the z-score turned out to be -1.78.

The compound `O=c1c2cccnc2[nH]c(=S)n1CCCN1CCN(c2ccc(F)cc2)CC1` had a z-score of 0.723. Take `Cc1cnc(NC(=O)COc2ccccc2Cl)s1`: the z-score was 3.06 (active).
